AmpC inh no detg: inhibitors of E. coli AmpC beta-lactamase without detergent; P00811; AmpC nitrocefin hydrolysis, absorbance 480 nm, 0.0001% Triton; Potency, µM (series often up to 57.1 µM), for inactives: top-dose activity change, negative = inhibition, hits mostly inhibitors; 330,000 tested, 0.52% active; AID 485341;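 further: plate controls were no compound for no effect and no enzyme for full effect; nearly all actives have a fitted effect of over 20% in size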
Target sequence (P00811 whole entry, looked up): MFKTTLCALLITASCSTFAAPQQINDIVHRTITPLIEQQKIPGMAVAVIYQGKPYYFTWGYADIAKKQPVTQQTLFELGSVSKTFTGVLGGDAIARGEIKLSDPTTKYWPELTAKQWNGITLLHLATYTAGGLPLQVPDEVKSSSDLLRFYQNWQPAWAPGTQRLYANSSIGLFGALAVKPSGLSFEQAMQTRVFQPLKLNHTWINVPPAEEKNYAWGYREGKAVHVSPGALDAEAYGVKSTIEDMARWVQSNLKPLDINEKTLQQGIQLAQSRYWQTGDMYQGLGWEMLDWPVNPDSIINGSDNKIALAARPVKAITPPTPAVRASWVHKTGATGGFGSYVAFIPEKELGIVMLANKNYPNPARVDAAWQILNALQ
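20 mM phosphate pH 7.0 + 0.01% (detergent screen) or 0.0001% Triton X-100; 5.3 nM AmpC reagent; cpd preinc 15 min RT; nitrocefin (800 uM stock) to start; A480 q20 s × 4 min; Activity was normalised to no-enzyme and no-compound control wells.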
SARS PLP yeast: blocks SARS-CoV papain-like protease in a yeast assay; 330,000 tested, 0.19% active; S. cerevisiae expressing SARS-CoV PLpro, growth rescue; AID 485353; Potency, µM (doses to about 32.9 µM), without a hit: at the highest dose activity, positive = growth rescue, most hits filed as activators; calls by dose curve; further: 0% is about no effect; nearly all actives have a fitted effect of over 55% in size
Sm TGR inh: blocks Schistosoma mansoni thioredoxin glutathione reductase | AID 485364 | purified TGR, DTNB reduction, TNB absorbance 405 nm | Q962Y6 | Potency, µM (titrated, usually from 114 µM), for inactives: at the top dose activity change, negative = inhibition, actives largely listed as inhibitors | 360,000 tested, 3% active; further: on the % scale 0 is the no-effect control and ±100 the full control effect; nearly all actives have a fitted effect of over 60% in size
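TGR 20 nM + NADPH 100 uM (dispensed conc.), cpd preinc 15 min RT; start with NADPH (500 uM addition) then DTNB (15 mM addition). Kinetic TNB absorbance, 405 nm filter. Four-parameter Hill fit across titration.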
Pf growth 96h: P. falciparum growth inhibition at 96 hours; P. falciparum luciferase reporter growth, 96 h; Potency, µM (series often up to 28.7 µM), for inactives: top-dose activity change, negative = inhibition, hits mostly inhibitors; 320,000 tested, 6.9% active; AID 504834; further: on the % scale 0 is the no-effect control and ±100 the full control effect
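P. falciparum expressing integrated firefly luciferase grown in erythrocytes (2% hematocrit, 0.05% parasitemia final) with compounds for 96 hours at 37 C, 5% CO2. Growth inhibition read as loss of luminescence after adding luciferase detection reagent.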
Pf growth 48h: inhibits P. falciparum growth in the first generation, 48 h. P. falciparum luciferase growth in erythrocytes, 48 h. Potency, µM (titrated, usually from 28.7 µM), for the others: at the top dose activity change, negative = inhibition, hits mostly inhibitors. 310,000 tested, 5.9% active. AID 504832; further: on the % scale 0 is the no-effect control and ±100 the full control effect
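Read-out is firefly luciferase luminescence from an integrated reporter in P. falciparum, so falling signal marks reduced parasite growth. Infected erythrocytes were at 2% hematocrit and 0.1% parasitemia (final) in Albumax-supplemented RPMI 1640.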
AmpC detergent: blocks E. coli AmpC beta-lactamase in detergent assay | AmpC hydrolysis of nitrocefin, absorbance 480 nm, 0.01% Triton | P00811 | AID 485294 | 370,000 tested, 0.041% active | Potency, µM (series often up to 114 µM), inactives show at the highest dose activity change, negative = inhibition, most hits filed as inhibitors;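 further: 0% = no-compound wells and -100% = no-enzyme wells; nearly all actives have a fitted effect of over 25% in size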
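20 mM phosphate pH 7.0 + 0.01% (detergent screen) or 0.0001% Triton X-100; 5.3 nM AmpC reagent; cpd preinc 15 min RT; nitrocefin (800 uM stock) to start; A480 q20 s × 4 min; Activity was normalised to no-enzyme and no-compound control wells.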
Numbers without * were called inactive; ? = inconclusive; / = no result shown; [ ] = another dose, or the depositor's remark. In the library only some 12% were active in any assay of this set; here they are far more common. Unless noted, the call rests on the fitted dose curve; in most records, active means well fitted curve in the direction sought with a large enough effect; inconclusive means small, poorly fitted or top-dose-only effect, or another doubt; inactive means no such curve, though single readings can be large; an effect the other way counts as inactive or inconclusive. Potency means the concentration at half of the fitted maximal effect.

SMILES	AmpC inh no detg	SARS PLP yeast	Sm TGR inh	Pf growth 96h	Pf growth 48h	AmpC detergent
Cc1ccc(S(=O)(=O)N2CCOC23CCN(C(=O)c2ccccc2Br)CC3)cc1	54.6%	-5.2%	-9.5%	-8.2%	-25.7%	0.1%
CCOc1ccc(-c2csc(NC(=O)c3ccco3)n2)cc1	33.7%	-6.1%	-33.2%	10.4µM*	19.6%	-2.7%
Cc1nnc(N/N=C/c2cccc(C(F)(F)F)c2)n1N	7.4%	-5.5%	-16.8%	14.7µM*	-4.4%	6.8%
COCCn1c(SCC(=O)c2c(N)n(C3CC3)c(=O)[nH]c2=O)nnc1-c1cccc(C)c1	-12.9%	0.3%	-3.1%	8.28µM*	8.28µM*	-4.1%
CCc1nnc2c(N3CCN(c4cccc(C(F)(F)F)c4)CC3)nc3ccccc3n12	/	/	6.9%	/	/	-1.9%
CCn1cc(CN2CCC(C(=O)Nc3ccc(Oc4cccnc4)cc3)CC2)cn1	17.0%	7.7%	-22.2%	12.2%	13.1µM*	-0.1%
COc1cccc(CNC(=O)c2nn(-c3ccc(C)cc3)c(=O)c3c2c2ccccc2n3C)c1	/	/	7.1%	/	/	2.6%
Cc1ccc(C)c(NC(=S)N(CCc2ccncc2)C(C)C)c1	-17.3%	-2.0%	-0.4%	20.9%	-18.3%	4.5%
O=C(NC1CCN(c2ncccn2)CC1)c1ccccc1F	0.6%	1.4%	-5.8%	-7.5%	12.2%	-7.7%
Cc1ccc(S(=O)(=O)N2CCN(c3ccc([N+](=O)[O-])c(NCCN4CCOCC4)c3)CC2)cc1	156.3%	-5.6%	1.7%	0.0%	?	-5.5%
Oc1c(C(Nc2ccccn2)c2ccccn2)ccc2cccnc12 (configuration not stated)	13.0%	?	22.4µM*	/	2.94µM*	?
COc1ccc(C2Nc3ccccc3C(=O)N2c2ccccc2)cc1Cn1cc([N+](=O)[O-])cn1 (configuration not stated)	-44.3%	9.6%	-16.6%	5.22µM*	13.1µM*	-1.4%
Cc1noc(/C=C/c2ccccc2F)c1S(=O)(=O)N1CCC(C(=O)N(C)Cc2ccco2)CC1	/	/	-4.1%	/	/	3.3%
O=[N+]([O-])c1ccc(NC(=S)NCCc2ccc(Cl)cc2)cc1	0.141µM*	-29.5%	?	1.85µM*	2.33µM*	0.3%
c1ccc2c(c1)NCC1CCCN21 (configuration not stated)	-15.4%	-1.8%	31.6µM*	23.4%	?	-2.7%
COc1ccccc1CNC(=O)CC1N=C2c3ccccc3N=C(SCC(=O)Nc3ccc(F)cc3)N2C1=O (configuration not stated)	/	/	-2.5%	/	/	-3.7%
CC(C)(C)OC(=O)N1Cc2ccccc2C[C@H]1C(=O)NCC(=O)NCC1CCCO1 (some centres not stated)	11.3%	-1.9%	-1.1%	25.4%	14.2%	-4.6%
O=S(=O)(c1ccc2ccccc2c1)N1CCC(c2nc(-c3ccncc3)no2)CC1	-11.9%	0.2%	2.9%	?	13.1µM*	?
COc1ccccc1NC(=O)c1sc2nc(C)c(C(=O)Nc3ccc(C)cc3C)c(-c3ccco3)c2c1N	/	/	-0.2%	/	/	0.7%
CCOC(=O)C1(CCOC)CCN(Cc2ccncc2)CC1	8.3%	0.6%	-1.9%	-2.8%	-0.7%	1.7%
Cc1cc(OC(C)C(N)=O)nc(-c2ccccc2)n1 (configuration not stated)	-16.2%	1.9%	-5.0%	10.0%	14.7µM*	?
Cc1ccc(NS(=O)(=O)c2cc(C(=O)Nc3cccc([N+](=O)[O-])c3)ccc2C)cc1	-20.5%	?	6.7%	30.6%	?	1.3%
O=c1cc(N2CCN(Cc3ccccc3)CC2)[nH]c(=O)n1Cc1ccc(F)cc1	-18.3%	-5.0%	?	3.7µM*	6.9%	-0.1%
NC(=O)C1CCN(C(=O)CCC(=O)c2cccs2)CC1	-5.8%	-17.9%	/	/	/	/
Cc1ccc(NC(=O)C2CCN(S(=O)(=O)c3ccc4c(c3)OCCO4)CC2)c(O)c1	-26.3%	4.8%	-4.9%	11.7µM*	?	-6.8%
SMILES	AmpC inh no detg	SARS PLP yeast	Sm TGR inh	Pf growth 96h	Pf growth 48h	AmpC detergent
CCOc1ccc(CCNC(=O)CCNC(=O)c2ccccc2Cl)cc1OCC	56.5%	-3.2%	6.8%	?	11.7µM*	3.0%
N#C/C(=C\c1c[nH]c2ccccc12)C(N)=O	-17.0%	3.5%	-19.6%	19.6%	28.3%	-5.5%
CCS(=O)(=O)N1CCC(C(=O)c2ccc(Cl)cc2)CC1	-8.1%	3.7%	-11.9%	?	-0.6%	1.4%
COCc1c(C(=O)N2CCN(c3ncccn3)CC2)oc2ccccc12	20.7%	-7.6%	-25.6%	?	-25.2%	?
CC1=C(C(=O)Nc2ccccc2)C(c2ccco2)C(C#N)=C(SCC(=O)OC(C)C)N1 (configuration not stated)	-23.3%	3.5%	?	7.38µM*	2.33µM*	-12.0%
CCOC(=O)c1sc(NC(=O)CNCc2cccnc2)c(C(=O)OCC)c1C	-20.5%	2.8%	-15.7%	?	?	-6.3%
COc1ccc(-c2nn(-c3ccccc3)cc2C(=O)NCC(c2cccs2)N2CCOCC2)cc1 (configuration not stated)	?	0.0%	8.1%	?	13.1µM*	-9.6%
COC(=O)C1=C(c2ccc(-c3ccccc3)c(F)c2)C[C@@H]2CC[C@H]1N2C(=O)NCCCOC(C)C	276.8%	0.2%	2.9%	?	?	8.4%
CCc1[nH]c(=S)c(C#N)c(-c2ccccc2)c1C(=O)OC	15.8µM*	?	-4.4%	11.8%	12.6%	-3.7%
COc1ccc(NC(=O)NC(C)c2c(-n3cccc3)sc3c2CCN(C)C3)c(OC)c1 (configuration not stated)	/	/	-1.8%	/	/	-5.1%
CCCc1nnc(NC(=O)C2CC(=O)N(C3CCCC3)C2)s1 (configuration not stated)	-7.7%	-0.7%	-2.9%	9.2%	-4.4%	0.2%
CCc1ccc(-c2nc(CSCC(=O)NCc3ccc(C)cc3)c(C)o2)cc1	/	/	-17.2%	/	/	?
CC(NC(=O)c1cccc(OC2CCN(C3CCN(C)CC3)CC2)c1)c1ccccc1 (configuration not stated)	19.0%	28.2%	14.1µM*	?	?	4.0%
Nc1nc(CCl)nc(Nc2cccc3ccccc23)n1	-15.2%	0.2%	15.8µM*	13.1µM*	?	8.8%
COc1ccc(/C=C/CN2CCN(Cc3cccc(OC)c3)C(CCO)C2)cc1 (configuration not stated)	130.2%	-0.1%	-13.1%	?	?	-2.1%
COc1cccc(N/N=C/c2cccc(Br)c2O)c1	?	-2.3%	35.5µM*	49.1%	96.7%	-1.3%

Screening data: PubChem, National Center for Advancing Translational Sciences (NCATS)
